According to PubChem BioAssay AID1578 (Sanford-Burnham Center for Chemical Genomics, 2009):
In all, about 290,000 compounds went through this assay and about 3,000 (1%) were called active. The sample as a whole holds a higher share of actives than the screen did. Values without a mark were called inactive. Cut-off read from the data, not from the text of the source: active = inhibition mostly above about 36% (no sharp cut-off); inactive = mostly below about 34%.

Assay: inhibition of NOD1-driven NF-kB reporter – cell-based, luminescence, uHTS, primary screen (AID 1578);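 note: HEK-293T reporter cells stimulated with the NOD1 agonist gamma-tri-DAP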
Conditions: NOD1-driven NF-kB luciferase reporter cells, at 4 µM, stronger effect = higher value

Row | SMILES | inhibition
1 | COc1ccc(C(=O)CSc2cc(C)nc(SCC(=O)c3ccc(C)cc3)n2)cc1 | 63.1% (active)
2 | N#Cc1ccc(C(=O)NCC2CCCCC2)cc1 | 0.9%
3 | CC(/C=N/n1cnnc1)=C\c1ccccc1 | -1%
4 | COc1cccc(NC(=O)CSc2ccc3nnc(-c4ccncc4)n3n2)c1 | 10.7%
5 | COc1ccc(C(=O)C2CCCN(Cc3cc(C)c(O)c(C)c3)C2)c(OC)c1 (stereo unspecified) | 110% (active)
6 | CCOc1cc(Br)c(Br)c(C=Nc2ccc(NC(C)=O)cc2)c1O | 78% (active)
7 | CCc1ccc(N2CN=c3s/c(=C\c4ccccc4)c(=O)n3C2)cc1 | -13%
8 | CCN(CC)CCCNc1ncnc2ccccc12 | -25.6%
9 | CC(=O)C1=C(O)C(=O)N(Cc2ccccc2)C1c1ccco1 (stereo unspecified) | -9.8%
10 | [O-]/[N+](=C/c1ccc(F)cc1)c1ccc(Cl)cc1 | -85.9%
11 | CCOc1ccc(/C(O)=C2/C(=O)C(=O)N(c3ncccn3)C2c2ccc(Cl)cc2)cc1 (stereo unspecified) | -1%
12 | C/C(=N\NC(=O)C1CC1)c1ccc(C(C)(C)C)cc1 | -39.6%
13 | CN(C)S(=O)(=O)c1cccc(NC(=O)c2ccncc2)c1 | -4.4%
14 | Nc1c(Cl)ncnc1N/N=C/c1ccc2ccccc2n1 | 109% (active)
15 | CCOCCOC(=O)c1[nH]c2c(c1C)C(=O)CC(c1cc(OC)c(OC)c(OC)c1)C2 (stereo unspecified) | 4.2%
16 | O=C(O)c1ccccc1-n1cccc1C(=O)O | -9.5%
17 | Cc1ccc2c(N)c(C)ccc2c1 | -4.1%
18 | COc1cc(CNCc2cc(OC)ccc2OC)cc(OC)c1 | -5.3%
19 | COc1cccc(OCC(O)CNC(C)c2ccccc2)c1 (stereo unspecified) | -39.9%
20 | Cc1nc(SCC(=O)NCc2ccco2)c2oc3ccccc3c2n1 | -2.6%
21 | COc1ccc(-n2ncc3c(N4CCC(C(N)=O)CC4)ncnc32)cc1 | -30%
22 | O=C1c2ccccc2-c2c1cccc2C(=O)N1CCCCCC1 | 0.4%
23 | CCCCNC(=O)CCC(=O)Nc1ccc2nc(N3CCCCC3)cc(C)c2c1 | -15.4%
24 | O=C(O)c1cccc(-c2nc3ccccc3[nH]2)c1 | 61.9% (active)
25 | COc1ccc(OC)c2c(C)cc(N3CCN(C(=O)c4ccc(C)cc4)CC3)nc12 | -12.9%
26 | O=C(CCN1C(=O)/C(=C/c2ccccc2)SC1=S)NNC(=O)c1ccncc1 | -47.5%

Row | SMILES | inhibition
27 | CN(C)CCN(C(=O)c1ccc(N2C(=O)CCC2=O)cc1)c1nc2cc3c(cc2s1)OCO3 | -20.4%
28 | C/C=C(\CS(=O)(=O)c1ccccc1)S(=O)(=O)c1ccccc1 | 60.5%
29 | Cc1cccc(NC(NC(=O)c2ccccc2[N+](=O)[O-])C(Cl)(Cl)Cl)c1 (stereo unspecified) | -3.9%
30 | CCCCS(=O)(=O)/C=C\C=C/S(=O)(=O)CCCC | 97.7% (active)
31 | Cc1cc(C)n(C(=O)CCCCCCCC(=O)n2nc(C)cc2C)n1 | -26.9%
32 | C/C(=N\NC(=O)c1ccccc1O)c1cccs1 | 69.7% (active)
33 | COc1ccc(NC(=O)CSc2nc(N)c(NC(=O)c3cccs3)c(=O)[nH]2)cc1 | -4.6%
34 | Cc1ccc(-n2cc(C(=O)c3ccc(N4CCN(C)CC4)cc3)nn2)cc1Cl | -52.8%
35 | COc1ccc(S(=O)(=O)Nc2c(NC3CCCCC3)c3ccccc3oc2=O)cc1OC | -7.5%
36 | COC(=O)[C@@]1(Cc2ccc(F)cc2)[C@@H]2[C@@H](CC(=O)[C@H]2CC(=O)C(=O)N(C)C)CN1C(=O)c1ccccc1 | -29.5%
37 | COc1cccc(-c2nc(CS(=O)CC(=O)NCc3ccccc3)c(C)o2)c1 (stereo unspecified) | -4.3%
38 | CCOC(=O)C1CCCN(C(=O)CNC(=O)c2nn(-c3ccc(OC)c(Cl)c3)c(=O)c3ccccc23)C1 (stereo unspecified) | -5.1%
39 | COC(=O)[C@@H](NC(=O)NCc1cccs1)C(C)C | 8.6%
40 | COC(=O)C1=C(C)Nc2c(c(=O)n(C)c(=O)n2C)C1c1ccc(C)cc1 (stereo unspecified) | -27.5%
41 | Cc1ccc(-c2nc3n(n2)Cc2ccccc2-3)cc1 | -27.4%
42 | COc1ccc2nc(C)cc(SCC(=O)NNC(=O)COc3ccccc3)c2c1 | 9.9%
43 | O=C(/C=C/c1ccc([N+](=O)[O-])o1)NNC(=O)c1ccc(F)cc1 | 66.9% (active)
44 | CCN1CCN(Cc2ccc(NC(=O)c3ccc(C)c(NC(=O)c4cccc5[nH]ccc45)c3)cc2C(F)(F)F)CC1 | -0.1%
45 | Oc1ccc(N=Nc2c(O)ccc3ccccc23)cc1 | 24%
46 | COc1ccc(NC(=O)Cc2nnc(SCC(=O)NC3CCCCC3C)n2C)cc1 (stereo unspecified) | 17.2%
47 | CCOC(=O)c1c(C)sc2c1N(C(=O)CN(CC)CC)c1cc(Cl)ccc1S2 | -0.4%
48 | O=C(CCl)Nc1cccc(CP(=O)(c2ccccc2)c2ccccc2)c1 | 106% (active)
49 | CCC(C)(C)NC(=S)Nc1ccccc1C | -38.1%
50 | Cc1ccccc1-n1c(SCc2csc(Nc3ccccc3)n2)nnc1-c1cccnc1 | -18.5%
51 | CCN1/C(=C/C(C)=O)Sc2ccc(OC)cc21 | 53% (active)
52 | Cc1ccc(Oc2cnc3ccccc3n2)cc1 | 18.8%

Row | SMILES | inhibition
53 | CC(=O)N/C(=C/c1ccc([N+](=O)[O-])cc1)C(=O)O | -71.3%
54 | COC(=O)C1=C(C)Nc2c(c(=O)n(C)c(=O)n2C)C1c1cccnc1 (stereo unspecified) | -10.6%
55 | O=C(NCc1ccccc1)c1ccco1 | -12.3%
56 | Nc1c(C(=O)c2ccccc2)sc(Nc2ccccc2)c1S(=O)(=O)c1ccccc1 | 52.2% (active)
57 | O=C(Nc1nc(-c2ccc3c(c2)OCO3)cs1)C1CC1 | -36.4%
58 | CCN(CC)Cc1c(O)ccc2c([N+](=O)[O-])c(C)n(-c3ccc(OC)cc3)c12 | -5.7%
59 | O=C(COC(=O)COc1ccccc1[N+](=O)[O-])Nc1ccccc1Br | 9.3%
60 | Cc1ccc(CNC(=O)C2CCCN(S(=O)(=O)c3c(C)[nH]c(=O)[nH]c3=O)C2)cc1 (stereo unspecified) | -3.9%
61 | Cc1c(C(c2cccc(Br)c2)c2c(C)n(C)n(-c3ccccc3)c2=O)c(=O)n(-c2ccccc2)n1C | -14%
62 | CC(C)(C)C1=CC(=O)C(N2CCOCC2)=CC1=O | 3.6%
63 | Cc1cc(C)c2nc(NNC(=O)c3cc(-c4cccs4)nc4ccccc34)sc2c1 | -29.4%
64 | CC1CCN(C(=O)C(C)Sc2nc(-c3ccccc3)cc(C(F)(F)F)n2)CC1 (stereo unspecified) | 15.1%
65 | Cc1cc(SCC(N)=O)nc(SCC(=O)c2ccccc2)n1 | 28.1%
66 | COc1ccc(CCNC(=O)c2ccc3c(c2)N(Cc2ccc(F)cc2)CCS3)cc1OC | -34.1%
67 | Cc1ccccc1N(C(=O)Cc1ccsc1)C(C(=O)NC1CCCCC1)c1ccc(F)cc1 (stereo unspecified) | -25.2%
68 | O=C(O)C(=O)/C(=C\c1cccc2ccccc12)c1ccc2ccccc2n1 | 2.3%
69 | CCOC(=O)N1CCN(C(=O)Cn2nc(C)c3sc4ccccc4c3c2=O)CC1 | 53.1% (active)
70 | Cc1cc(=O)oc(C)c1C(=O)OCC(=O)c1ccc(Cl)cc1 | 79.2% (active)
71 | Cc1ccc(-c2nc(CSCC(=O)NC3CCN(Cc4ccccc4)CC3)c(C)o2)cc1 | 16%
72 | Cc1csc(NC(=O)c2cc3c(s2)CCCC3)n1 | -106%
73 | c1ccc(-c2ccccn2)nc1 | -28.9%
74 | COc1ccc(NC(=O)NNC(=O)c2ccc(-c3ccccc3)cc2)cc1 | -26.8%
75 | CN1C(=O)N(C)c2ccc(C=O)c3cccc1c23 | -32.8%
76 | c1ccc2c(c1)oc1c(NCc3ccc4c(c3)OCO4)ncnc12 | 66.2% (active)
77 | CCOc1ccc(OCc2ccc(C(=O)N/N=C(\C)c3ccccn3)cc2)cc1 | 91.6% (active)
78 | O=C1CCC(=O)N1CC1CC2CCC1C2 (stereo unspecified) | 0.2%

Row | SMILES | inhibition
79 | Cc1ccc(C(=O)NC(=S)N2CCN(C)CC2)cc1 | -21.2%
80 | CCOC(=O)C1=C(CC)Nc2ccccc2N=C1NC(=O)c1oc2ccccc2c1C | 56.6% (active)
81 | COCc1cc(Sc2ccc(Cl)cc2)nc(C)n1 | -2.4%
82 | Cc1ccc(C(=O)Nc2ccc(-c3csc(C)n3)cc2)cc1 | -53.9%
83 | COc1ccc(CCNC(=O)c2ccc(-c3ccc([N+](=O)[O-])cc3Cl)o2)cc1OC | 95.8% (active)
84 | CCC(=O)N1c2ccc(S(=O)(=O)N3CCN(c4ccccc4Cl)CC3)cc2CC1C (stereo unspecified) | 8.1%
85 | Fc1ccc(-c2nnc(NC3=NCCCCC3)o2)cc1 | 46.2%
86 | Cc1c(C(=O)NCCN(C)C)oc2ccc(S(=O)(=O)N3CCC4(CC3)OCCO4)cc12 | -12.2%
87 | O=[N+]([O-])c1ccc(COc2ccc(-c3[nH]ncc3-c3ccc(Cl)cc3)c(O)c2)cc1 | 5.4%
88 | COc1cc2ccccc2cc1C(=O)Nc1ccc(N2CCN(C(=O)C(C)C)CC2)cc1 | 17.8%
89 | Cc1ccc(C(C)C)c(OC/C(O)=C(\C#N)c2nc3ccccc3[nH]2)c1 | 36.3% (active)
90 | CCOc1ccc(CCNC(=O)COC(=O)C2CCN(S(=O)(=O)c3ccc(C)c(C)c3)CC2)cc1OCC | -4.1%
91 | Cc1nn(-c2ccccc2)c(C)c1C(=O)OCC(=O)N1CCN(S(=O)(=O)c2ccccc2)CC1 | -0.7%
92 | Fc1c(F)c(F)c(N/N=C/c2c[nH]c3ccccc23)c(F)c1F | 87.4% (active)
93 | O=C(Cc1ccc([N+](=O)[O-])cc1)NCc1ccc2c(c1)OCO2 | -15.5%
94 | Cn1c(O)c(C2=c3ccccc3=NC2=O)[nH]c1=S | 7.1%
95 | CCOc1ccc(/C=C/C(O)=C2/C(=O)NC3(C)CC2c2ccccc2O3)cc1OC (stereo unspecified) | 46.7%
96 | Cc1sc(Cc2nc(O)cs2)nc1-c1ccccc1 | 97.9% (active)
97 | Cc1ccc(S(=O)(=O)Nc2nc3ccccc3nc2N2CCN(c3ccccc3F)CC2)cc1 | 5.2%
98 | CCSc1nc2ccccc2n1CCOc1ccccc1 | -22.7%
99 | O=C(Nc1cccc([N+](=O)[O-])c1)c1cc2ccccc2cc1O | 17.3%
100 | O=C(Nc1ccccc1C(F)(F)F)N1CCCCCC1 | -17.1%
101 | Cc1nn(-c2ccccc2)c(=O)c2ccccc12 | -47.4%
